Legend:
TIE2 = tested on: T1, TIE2
T1 construct: gene TEK
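Further: kd values determined as follow-up on hits from a single-replicate KINOMEscan panel screen.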

## Cl.O=S(=O)(c1cccc(F)c1)c1ccc(Nc2ncnc3cc(Br)sc23)cc1Cl [GSK306886]
SRPK1
  Kd: > 10000 nM

## Cn1cc(-c2ccc3c(c2)CCN3C(=O)Cc2cccc(C(F)(F)F)c2)c2c(N)ncnc21 [GSK2606414]
SRPK3
  Kd: > 10000 nM

## Cc1ccc(C)c(NC(=O)NCCNc2ccnc(Nc3ccc(F)cc3)n2)c1 [GSK1379878]
STK16
  Kd: > 10000 nM

## c1ccc(-c2ccc3c(-c4ccnc(Nc5ccc6c(c5)OCCO6)n4)cnn3n2)cc1 [GW818941]
STK16
  Kd: 620 nM

## Cl.Cl.c1ccc(-c2cc3ccncc3cc2OC2CCNCC2)cc1 [GSK1122999]
STK33
  Kd: > 10000 nM
STK36
  Kd: > 10000 nM

## CCc1nc(-c2cccc(N(C)S(=O)(=O)c3ccccc3)c2)c(-c2ccnc(Nc3ccc(N4CCN(C(C)=O)CC4)nc3)n2)s1 [GSK1645895]
STK36
  Kd: 56 nM

## Cc1ccc(O)cc1Nc1cc(C(F)(F)F)nc2ccc(-c3ccncc3)cc12 [GW630823]
TEC
  Kd: > 10000 nM

## Cn1ccc2ncnc(Nc3ccc(Oc4cccc(Cl)c4)c(Cl)c3)c21
TEC
  Kd: > 10000 nM

## CS(=O)(=O)CCNCc1nc(-c2ccc3ncnc(Nc4ccc(OCc5cccc(F)c5)c(Cl)c4)c3c2)cs1.Cl [GW583340]
TESK1
  Kd: > 10000 nM

## O=C(c1ccc(-c2cc(-c3c[nH]nc3-c3ccccn3)ccn2)cc1)N1CCCC1 [GW792479]
TGFBR1
  Kd: 170 nM

## FC(F)(F)c1ccc(-c2cc(-c3c[nH]nc3-c3ccccn3)ccn2)cc1 [GW599550]
TGFBR1
  Kd: 220 nM

## Clc1ccc(-c2cc(-c3c[nH]nc3-c3ccccn3)ccn2)cc1 [GW681251]
TGFBR2
  Kd: 530 nM

## CC(C)N1CCC(n2cnc(-c3ccc(F)cc3)c2-c2ccnc(N)n2)CC1 [SB-223132]
TIE2
  Kd: > 10000 nM
